Results published in the supplement of paper PMC6897291.

Experiments:
U-2932 [1] = assay: growth inhibition by drug alone (1 - RLU/untreated control) (fraction); higher = stronger inhibition; settings: 177Lu-lilotomab satetraxetan 0 ug/ml
In short: (§1)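 A radiolabelled anti-CD37 antibody conjugate (~600 MBq/mg) was applied for 18 h at 0.5 µg/ml to RIVA and 1 µg/ml to U-2932 cells, with untreated cells run alongside. All cells were washed and seeded at 3,000 cells/well onto library-printed plates at 10/100 nM (RIVA) or 10/1,000 nM (U-2932). Growth inhibition was based on RealTime-Glo luminescence compared with untreated no-drug wells. Daily reads began on day 3 after 1 h at 37°C, with each value being 1 − RLU/mean of the 48 such wells on that plate.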

RIVA [2] = assay: as above; settings: 177Lu-lilotomab satetraxetan 0 ug/ml
In short: as §1

U-2932 [3] = assay: growth inhibition by drug plus 177Lu-lilotomab satetraxetan (1 - RLU/untreated control) (fraction); higher = stronger inhibition; settings: 177Lu-lilotomab satetraxetan 1 ug/ml
In short: as §1

RIVA [4] = assay: as above; settings: 177Lu-lilotomab satetraxetan 0.5 ug/ml
In short: as §1

SMILES | growth inhibition by drug alone (U-2932 [1]; 10 nM, time (day): 3) | growth inhibition by drug alone (U-2932 [1]; 10 nM, time (day): 4) | growth inhibition by drug alone (U-2932 [1]; 10 nM, time (day): 5) | growth inhibition by drug alone (U-2932 [1]; 10 nM, time (day): 6) | growth inhibition by drug alone (U-2932 [1]; 1000 nM, time (day): 3) | growth inhibition by drug alone (U-2932 [1]; 1000 nM, time (day): 4) | growth inhibition by drug alone (U-2932 [1]; 1000 nM, time (day): 5) | growth inhibition by drug alone (U-2932 [1]; 1000 nM, time (day): 6) | growth inhibition by drug alone (RIVA [2]; 10 nM, time (day): 3) | growth inhibition by drug alone (RIVA [2]; 10 nM, time (day): 4) | growth inhibition by drug alone (RIVA [2]; 10 nM, time (day): 5) | growth inhibition by drug alone (RIVA [2]; 10 nM, time (day): 6) | growth inhibition by drug alone (RIVA [2]; 100 nM, time (day): 3) | growth inhibition by drug alone (RIVA [2]; 100 nM, time (day): 4) | growth inhibition by drug alone (RIVA [2]; 100 nM, time (day): 5) | growth inhibition by drug alone (RIVA [2]; 100 nM, time (day): 6) | growth inhibition by drug plus 177Lu-lilotomab satetraxetan (U-2932 [3]; 10 nM, time (day): 3) | growth inhibition by drug plus 177Lu-lilotomab satetraxetan (U-2932 [3]; 10 nM, time (day): 4) | growth inhibition by drug plus 177Lu-lilotomab satetraxetan (U-2932 [3]; 10 nM, time (day): 5) | growth inhibition by drug plus 177Lu-lilotomab satetraxetan (U-2932 [3]; 10 nM, time (day): 6) | growth inhibition by drug plus 177Lu-lilotomab satetraxetan (U-2932 [3]; 1000 nM, time (day): 3) | growth inhibition by drug plus 177Lu-lilotomab satetraxetan (U-2932 [3]; 1000 nM, time (day): 4) | growth inhibition by drug plus 177Lu-lilotomab satetraxetan (U-2932 [3]; 1000 nM, time (day): 5) | growth inhibition by drug plus 177Lu-lilotomab satetraxetan (U-2932 [3]; 1000 nM, time (day): 6) | growth inhibition by drug plus 177Lu-lilotomab satetraxetan (RIVA [4]; 10 nM, time (day): 3) | growth inhibition by drug plus 177Lu-lilotomab satetraxetan (RIVA [4]; 10 nM, time (day): 4) | growth inhibition by drug plus 177Lu-lilotomab satetraxetan (RIVA [4]; 10 nM, time (day): 5) | growth inhibition by drug plus 177Lu-lilotomab satetraxetan (RIVA [4]; 10 nM, time (day): 6) | growth inhibition by drug plus 177Lu-lilotomab satetraxetan (RIVA [4]; 100 nM, time (day): 3) | growth inhibition by drug plus 177Lu-lilotomab satetraxetan (RIVA [4]; 100 nM, time (day): 4) | growth inhibition by drug plus 177Lu-lilotomab satetraxetan (RIVA [4]; 100 nM, time (day): 5) | growth inhibition by drug plus 177Lu-lilotomab satetraxetan (RIVA [4]; 100 nM, time (day): 6)
O=C(O)CCc1ccc(NCc2cccc(Oc3ccccc3)c2)cc1 | -0.00379 | -0.0257 | -0.0189 | -0.0582 | -0.0179 | -0.0506 | -0.13 | -0.129 | -0.138 | -0.183 | -0.212 | -0.37 | -0.259 | -0.306 | -0.351 | -0.547 | -0.0541 | 0.038 | 0.0596 | 0.0671 | -0.0069 | 0.0299 | 0.0402 | 0.126 | 0.476 | 0.546 | 0.562 | 0.557 | 0.432 | 0.527 | 0.552 | 0.561
N#Cc1ccc(C(c2ccc(C#N)cc2)n2cncn2)cc1 [Letrozole] | -0.0916 | -0.0615 | -0.0521 | 0.00419 | -0.0775 | -0.0542 | -0.0553 | -0.0728 | -0.194 | -0.245 | -0.249 | -0.307 | -0.0878 | -0.169 | -0.207 | -0.242 | -0.121 | -0.0795 | -0.0651 | 0.00121 | -0.131 | -0.067 | -0.0375 | 0.0441 | 0.418 | 0.498 | 0.524 | 0.535 | 0.319 | 0.397 | 0.409 | 0.401
CN(C)Cc1ccc(-c2nc3cccc4c3n2CCNC4=O)cc1 | 0.121 | 0.0696 | -0.0285 | -0.000931 | 0.038 | 0.056 | -0.00883 | -0.203 | -0.0131 | 0.0265 | -0.0439 | -0.223 | -0.0162 | 0.0398 | 0.00266 | -0.0877 | 0.00803 | 0.0491 | 0.0539 | 0.0786 | 0.0336 | 0.127 | 0.116 | 0.183 | 0.564 | 0.632 | 0.638 | 0.652 | 0.585 | 0.642 | 0.654 | 0.657
CN1CCC(CNc2ccc3ncc(-c4cccc(OC(F)(F)F)c4)n3n2)CC1 [SGI-1776 free base] | 0.04 | 0.0462 | -0.0159 | -0.415 | 0.131 | 0.115 | 0.0463 | -0.00407 | -0.104 | -0.155 | -0.336 | -0.875 | -0.453 | -0.367 | -0.351 | -0.438 | -0.0394 | 0.0134 | 0.0445 | 0.0394 | 0.154 | 0.125 | 0.168 | 0.265 | 0.428 | 0.539 | 0.541 | 0.561 | 0.302 | 0.441 | 0.445 | 0.462
CC(c1cc2ccccc2s1)N(O)C(N)=O (stereo not given) [Zileuton] | 0.0373 | 0.016 | -0.0853 | -0.151 | -0.0669 | -0.0105 | -0.0851 | -0.12 | -0.0289 | -0.0441 | -0.104 | -0.421 | -0.161 | -0.195 | -0.186 | -0.323 | -0.00999 | 0.00112 | 0.025 | 0.0355 | -0.0574 | 0.0263 | -0.0233 | 0.0666 | – | – | – | – | – | – | – | –
CC(C)[C@H](C(=O)Nc1ccc(C(=O)NO)cc1)c1ccccc1 | 0.0244 | 0.00418 | -0.0183 | -0.000531 | 0.96 | 0.964 | 0.973 | 0.98 | -0.0258 | -0.0463 | -0.0451 | -0.103 | 0.935 | 0.907 | 0.897 | 0.884 | 0.037 | 0.0315 | 0.0282 | 0.152 | 0.961 | 0.969 | 0.978 | 0.985 | 0.524 | 0.584 | 0.602 | 0.599 | 0.939 | 0.934 | 0.937 | 0.94
CC(C)C[C@H](NC(=O)[C@@H](O)[C@H](N)Cc1ccccc1)C(=O)O [Ubenimex (Bestatin)] | 0.0863 | 0.0556 | -0.0551 | -0.108 | -0.043 | -0.0237 | -0.0577 | -0.0906 | 0.135 | 0.0658 | -0.0244 | -0.181 | 0.0407 | 0.0221 | 0.00426 | -0.114 | 0.0135 | 0.0451 | 0.0835 | 0.192 | -0.112 | -0.0121 | -0.00508 | 0.0506 | – | – | – | – | – | – | – | –
Cc1ccc([N+](=O)[O-])cc1S(=O)(=O)N(C)/N=C/c1cnc2ccc(Br)cn12 | 0.343 | 0.311 | 0.248 | 0.226 | 0.963 | 0.969 | 0.976 | 0.979 | 0.193 | 0.193 | 0.103 | -0.15 | 0.507 | 0.599 | 0.585 | 0.539 | 0.346 | 0.371 | 0.418 | 0.47 | 0.969 | 0.975 | 0.981 | 0.985 | 0.675 | 0.726 | 0.736 | 0.726 | 0.775 | 0.854 | 0.868 | 0.889
